Results: PubChem BioAssay
The source made the active and inactive calls.

test: changes in parasitized red cell lysis, either direction – P. falciparum Indochina, OD700, 3 h, PSAC antagonist project, primary screen (AID 1156); settings: P. falciparum-infected erythrocytes, osmotic lysis, higher = more signal, called active from +8 up or from −8 down

z-score, inactive:
COC(=O)C(CC#Cc1ccc2c(c1)[C@]1(C(=O)N2)[C@H](C(N)=O)[C@H]2C(=O)O[C@H](c3ccccc3)[C@H](c3ccccc3)N2[C@@H]1c1ccccc1OCCO)C(=O)OC 1.02
O=C1OC[C@@H](c2ccccc2)n2cc(/C=C/c3ccccc3)cc21 2.6
CN1C(=O)C2C(C1=O)C1C=C(CCCO)C2C(C2CC2)N1C (stereo unspecified) 0.139
COC(=O)[C@@]1(Cc2ccc(F)cc2)[C@H]2c3cc(C(=O)N(C)C)n(Cc4cccc5ccccc45)c3C[C@H]2CN1C(=O)c1ccccc1 1.07
C[N+](C)(C)CCCC[C@@H]1NC(=O)[C@H]2C[C@@H](C(=O)O)[C@@H](c3ccc(O)cc3)N2C1=O -2.47
C=CCN1C(=O)[C@]2(O[C@H](CCO)[C@@H]([Si](C)(C)c3ccc(OC)cc3)[C@@H]2C)c2cc(N3C(=O)c4ccccc4Oc4ccccc43)ccc21 -0.512
COc1cc2c(cc1OC)CN(C(=O)[C@@H]1[C@H]3C(=O)O[C@H](c4ccccc4)[C@H](c4ccccc4)N3[C@H](c3ccc(O)cc3)[C@@]13C(=O)Nc1ccc(C#CC4=CCCCC4)cc13)CC2 1.2
COc1ccc([Si](C)(C)[C@@H]2[C@@H](CC(=O)N3CCC[C@H]3CO)O[C@]3(C(=O)N(Cc4cccc(N5C(=O)c6cccc7cccc5c67)c4)c4ccccc43)[C@H]2C)cc1 -0.16
O=C1O[C@@H](c2ccccc2)[C@@H](c2ccccc2)N2[C@@H](c3ccccc3OCCO)[C@]3(C(=O)Nc4ccc(C#CC5(O)CCCCCC5)cc43)[C@@H](C(=O)N3CCCCCCC3)[C@H]12 0.786
COc1ccc(NN2C(C(O)c3ccccc3)C=CC3C(=O)N(C4CCCCC4)C(=O)C32)cc1 (stereo unspecified) 1.31
COC(=O)[C@@]1(Cc2ccc(F)cc2)[C@H]2c3cc(C(=O)N4CCCC4)n(C[C@H](O)CO)c3C[C@H]2CN1C(=O)c1ccccc1 0.396

test: plasmodial surface anion channel blockers, osmotic lysis – cell-based, P. falciparum Indochina, OD700, 18 h, primary screen (AID 1157); settings: P. falciparum Indochina infected erythrocytes, osmotic lysis OD700, 18 h; higher = more signal, called active from +8 up or from −8 down

z-score, inactive:
CC1CC/C=C\[C@H]2OC34C=CCN(C(C)C)C(=O)[C@H]3N(C(C)CO)C(=O)[C@@H]4C2C(=O)O1 (stereo partly specified) 0.184
[N-]=[N+]=NCc1ccccc1C[C@]1(C(=O)N2CCCCC2)COC(c2ccc(OCCCO)cc2)=N1 2.11
O=C1NC(=O)C2C1C=CC(C(O)c1ccc(F)cc1)N2Nc1ccc(Cl)cc1Cl (stereo unspecified) 1.22
O=C(NCC(F)(F)F)[C@@H]1c2ccccc2C(=O)N(Cc2cc(C(F)(F)F)cc(C(F)(F)F)c2)[C@H]1c1ccc(CO)cc1 0.257
C=CCNC(=O)[C@H]1[C@@H]2C(=O)O[C@@H](c3ccccc3)[C@@H](c3ccccc3)N2[C@@H](c2ccc(O)cc2)[C@]12C(=O)N(C(=O)OCCOC)c1ccc(C#Cc3ccc(OC)cc3)cc12 0.0195
COCCOC(=O)N1C(=O)[C@@]2(c3cc(C#CCNC(N)=O)ccc31)[C@H](C(N)=O)[C@H]1C(=O)O[C@H](c3ccccc3)[C@H](c3ccccc3)N1[C@@H]2c1ccc(O)cc1 0.141
CC(C)(C)OC(=O)CC[C@@]1(C(N)=O)N=C(c2ccc(OCCCO)cc2)O[C@@H]1c1ccccc1CN=[N+]=[N-] 0.739
COC(=O)[C@@]1(Cc2ccc(F)cc2)[C@H]2c3cc(C(=O)N(C)C)n(CCF)c3C[C@H]2CN1C(=O)c1ccccc1 -1.29
COc1ccc(C(=O)Nc2cccc(CN3C(=O)[C@]4(O[C@H](CC(=O)N(CCO)Cc5ccccc5)[C@@H]([Si](C)(C)c5ccc(OC)cc5)[C@@H]4C)c4ccccc43)c2)cc1 0.795
[N-]=[N+]=NCc1ccccc1C[C@@]1(C(=O)NCCN2CCOCC2)N=C(c2ccc(OCCCO)cc2)O[C@@H]1c1ccccc1 1.65
COC(=O)C1(CC(C)C)C=C2C(=C(C)C(=O)C2C)CN1 (stereo unspecified) 0.421
COC(=O)C(CC#Cc1ccc2c(c1)[C@]1(C(=O)N2)[C@H](c2ccc(OCCO)cc2)N2[C@H](c3ccccc3)[C@H](c3ccccc3)OC(=O)[C@H]2[C@@H]1C(N)=O)C(=O)OC 0.615
CCCN1C(=O)[C@@]2(c3ccc([N+](=O)[O-])cc3)CC(=O)N(C3CCCCC3)[C@@H]2c2ccc(CO)cc21 0.0577
C=CCNC(=O)[C@H]1[C@@H]2C(=O)O[C@@H](c3ccccc3)[C@@H](c3ccccc3)N2[C@@H](c2ccc(OCCO)cc2)[C@]12C(=O)N(C(=O)OCCOC)c1ccc(C#CCC(C(=O)OC)C(=O)OC)cc12 0.656
C=CCOC(=O)[C@H]1[C@@H]2C(=O)O[C@@H](c3ccccc3)[C@@H](c3ccccc3)N2[C@@H](c2ccc(OCCOC(=O)[C@H]3C[C@H]4C(=O)NCC(=O)N4[C@H]3c3ccc(O)cc3)cc2)[C@]12C(=O)Nc1ccccc12 0.987
COc1ccc(C(=O)Nc2ccc(CN3C(=O)[C@@]4(O[C@@H](CC(=O)N(CCO)Cc5ccccc5)[C@H]([Si](C)(C)c5ccc(OC)cc5)[C@H]4C)c4ccccc43)cc2)cc1 -0.236
CCOC(=O)C1=CCC(c2ccncc2)N(S(=O)(=O)c2ccc(C)cc2)C1 (stereo unspecified) 0.953
O=C1O[C@H](c2ccccc2)[C@H](c2ccccc2)N2[C@H]1[C@@H](C(=O)O)[C@]1(C(=O)Nc3ccc(C#CC4(O)CCCCCC4)cc31)[C@H]2c1ccccc1OCCO -0.743
O=C1O[C@H](c2ccccc2)[C@H](c2ccccc2)N2[C@H]1[C@@H](C(=O)O)[C@]1(C(=O)Nc3ccccc31)[C@H]2c1ccc(OCCO)cc1 0.124
CCCCCCc1nc(-c2ccc(OC)nc2)c(C)c2c1[Si](C(C)C)(C(C)C)OC2 -0.349
COC(=O)Cn1c(C(=O)N(C)C)cc2c1C[C@H]1CN(C(=O)c3ccccc3)[C@@](Cc3ccccc3)(C(=O)OC)[C@@H]21 -1.31
COc1ccc([Si](C)(C)[C@H]2[C@H](CC(=O)N3CCC[C@H]3CO)O[C@@]3(C(=O)N(C)c4ccccc43)[C@@H]2C)cc1 0.423
C=CC[C@H](OC(=O)Nc1ccc(SC)cc1)c1ccc(O)c(F)c1 0.966
Cc1ccc(S(=O)(=O)N2[C@@H](c3ccccc3)C(C(=O)O)=CC[C@H]2c2ccc(F)cc2)cc1 0.66
COC(=O)C(CC#Cc1ccc2c(c1)[C@]1(C(=O)N2)[C@H](C(N)=O)[C@H]2C(=O)O[C@H](c3ccccc3)[C@H](c3ccccc3)N2[C@@H]1c1ccccc1OCCO)C(=O)OC 1.47
O=C1OC[C@@H](c2ccccc2)n2cc(/C=C/c3ccccc3)cc21 -1.8
CN1C(=O)C2C(C1=O)C1C=C(CCCO)C2C(C2CC2)N1C (stereo unspecified) -1.17
COC(=O)[C@@]1(Cc2ccc(F)cc2)[C@H]2c3cc(C(=O)N(C)C)n(Cc4cccc5ccccc45)c3C[C@H]2CN1C(=O)c1ccccc1 1.28
C[N+](C)(C)CCCC[C@@H]1NC(=O)[C@H]2C[C@@H](C(=O)O)[C@@H](c3ccc(O)cc3)N2C1=O 0.302
C=CCN1C(=O)[C@]2(O[C@H](CCO)[C@@H]([Si](C)(C)c3ccc(OC)cc3)[C@@H]2C)c2cc(N3C(=O)c4ccccc4Oc4ccccc43)ccc21 2.95
COc1cc2c(cc1OC)CN(C(=O)[C@@H]1[C@H]3C(=O)O[C@H](c4ccccc4)[C@H](c4ccccc4)N3[C@H](c3ccc(O)cc3)[C@@]13C(=O)Nc1ccc(C#CC4=CCCCC4)cc13)CC2 1.23
COc1ccc([Si](C)(C)[C@@H]2[C@@H](CC(=O)N3CCC[C@H]3CO)O[C@]3(C(=O)N(Cc4cccc(N5C(=O)c6cccc7cccc5c67)c4)c4ccccc43)[C@H]2C)cc1 -1.24
O=C1O[C@@H](c2ccccc2)[C@@H](c2ccccc2)N2[C@@H](c3ccccc3OCCO)[C@]3(C(=O)Nc4ccc(C#CC5(O)CCCCCC5)cc43)[C@@H](C(=O)N3CCCCCCC3)[C@H]12 -1.64
COc1ccc(NN2C(C(O)c3ccccc3)C=CC3C(=O)N(C4CCCCC4)C(=O)C32)cc1 (stereo unspecified) 1.22
COC(=O)[C@@]1(Cc2ccc(F)cc2)[C@H]2c3cc(C(=O)N4CCCC4)n(C[C@H](O)CO)c3C[C@H]2CN1C(=O)c1ccccc1 0.668
